Active and inactive are the calls of the source.
Columns and labels:
Albumin (Bos taurus) = Albumin (Bos taurus) (UniProt P02769); assay: compounds binding labelled BSA control protein – biochemical, small-molecule microarray, Alexa647 label, 635/667 nm fluorescence, artefact control for SMM control protein annotation, profiling panel (AID 1118); settings: BSA-A647 binding, fluorescence 635 nm, higher = more signal;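 note: score merges 667 nm emission intensity and signal-to-noise per printed compound spot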
[1] = probe aXIP binding to arrayed compounds – biochemical, NeuroSMM set, 635/667 nm fluorescence, primary screen (AID 1119); settings: small-molecule microarray, higher = more signal, called active from +8 up or from −8 down;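 note: probe is the protein aXip251-270 applied at 1 µg/mL to compound-printed slides; binding of probe to printed compounds measured as 667 nm fluorescence plus signal to noise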
[2] = probe aNOTCH3 binding on compound microarray – biochemical, small-molecule microarray, 635/667 nm fluorescence, primary screen (AID 1120); settings: higher = more signal;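 note: probe is a biotin-tagged antibody raised against NOTCH3 rather than NOTCH3 protein; score merges spot fluorescence near 667 nm with spot signal to noise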
[3] = probe aNOTCH2 binding on compound microarray – biochemical, small-molecule microarray, 635/667 nm fluorescence, primary screen (AID 1121); settings: higher = more signal;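 note: score merges feature fluorescence read at 667 nm with its signal to noise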
[4] = target: Carbonic anhydrase 2 (Homo sapiens) (UniProt P00918); assay: compounds binding carbonic anhydrase 2 – biochemical, small-molecule microarray, Alexa647-labelled CAII, profiling panel (AID 1122); settings: CAII-A647 binding fluorescence, higher = more signal
[5] = COS7 lysate on small-molecule microarray, probe aHis, 635 nm (AID 1123); settings: COS7 cell lysate, fluorescence, higher = more signal;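 note: z-score combines 667nm fluorescence intensity with signal-to-noise per printed compound spot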
[6] = probe aLAP1 signal on lysate-treated microarray – cell lysate, small-molecule microarray, COS7 lysate, primary screen (AID 1124); settings: probe aLAP1, fluorescence, higher = more signal;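 note: lysate comes from COS7 cells expressing LAP1 and is applied at 0.3 µg/mL; score merges spot fluorescence near 667 nm with signal-to-noise over triplicate slides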
Sam68 (KHDRBS1) = assay: compounds binding KHDRBS1 protein – biochemical, small-molecule microarray, 635 nm fluorescence, primary screen (AID 1125); settings: higher = more signal;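 note: score merges 667 nm channel intensity with signal to noise over triplicate slides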
[7] = test system: Chordin-like protein 2 (CHRDL2); assay: compounds binding chordin-like 2 – biochemical, small-molecule microarray, 635 nm fluorescence, primary screen (AID 1126); settings: fluorescence 635 nm, higher = more signal;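 note: printed compound slides probed with Chrdl2 protein at 4 µg/mL for 1 h at 4 C; score merges 667 nm emission intensity with signal to noise over three replicate slides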
[8] = target: Concanavalin-A (Canavalia ensiformis) (UniProt P02866); assay: compounds binding concanavalin A lectin – biochemical, small-molecule microarray, Alexa647 label, 635 nm, artefact control for SMM control protein annotation, primary screen (AID 1127); settings: ConA-A647 binding fluorescence, higher = more signal;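 note: z combines 667 nm emission intensity with signal-to-noise across three replicate slides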
Chain of Concanavalin-A (Canavalia ensiformis) (P02866 whole entry, looked up): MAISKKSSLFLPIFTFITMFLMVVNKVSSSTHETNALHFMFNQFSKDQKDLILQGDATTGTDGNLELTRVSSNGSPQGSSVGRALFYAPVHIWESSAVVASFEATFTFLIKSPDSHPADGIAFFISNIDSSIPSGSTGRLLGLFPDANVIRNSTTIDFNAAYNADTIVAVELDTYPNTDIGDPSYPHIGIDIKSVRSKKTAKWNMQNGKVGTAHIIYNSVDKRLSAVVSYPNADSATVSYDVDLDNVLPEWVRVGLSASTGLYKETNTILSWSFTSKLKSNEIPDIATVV

Chain of Albumin (Bos taurus) (P02769 whole entry, looked up): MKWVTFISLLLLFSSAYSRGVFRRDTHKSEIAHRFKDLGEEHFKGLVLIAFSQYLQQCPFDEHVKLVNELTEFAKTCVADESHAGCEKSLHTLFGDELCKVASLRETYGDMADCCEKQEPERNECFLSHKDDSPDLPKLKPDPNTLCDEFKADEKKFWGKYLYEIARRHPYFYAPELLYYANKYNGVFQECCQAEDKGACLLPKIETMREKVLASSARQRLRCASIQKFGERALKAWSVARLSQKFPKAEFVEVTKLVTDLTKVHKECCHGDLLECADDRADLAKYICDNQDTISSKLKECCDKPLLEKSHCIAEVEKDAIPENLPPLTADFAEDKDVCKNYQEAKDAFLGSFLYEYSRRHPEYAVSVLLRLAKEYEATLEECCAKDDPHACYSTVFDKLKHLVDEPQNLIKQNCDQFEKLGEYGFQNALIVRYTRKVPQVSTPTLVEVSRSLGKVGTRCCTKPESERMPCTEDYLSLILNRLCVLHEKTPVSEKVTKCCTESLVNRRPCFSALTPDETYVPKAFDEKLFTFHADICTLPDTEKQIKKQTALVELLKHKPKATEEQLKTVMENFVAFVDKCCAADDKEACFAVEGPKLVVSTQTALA

SMILES	composite z-score (Albumin (Bos taurus))	composite Z-score [1]	composite z-score [2]	composite z-score [3]	composite z-score [4]	composite z-score [5]	composite z-score [6]	composite z-score (Sam68 (KHDRBS1))	composite z-score [7]	composite z-score [8]
C#CCNCc1ccccc1	-0.172	0.204 (inactive)	-0.201	-0.117	-0.0848	-0.0833	0.149	0.44	0.128	0.159
C=CCNC(=O)[C@@H]1[C@H]2C(=O)O[C@H](c3ccccc3)[C@H](c3ccccc3)N2[C@H](c2ccc(OCCO)cc2)[C@@]12C(=O)N(C(=O)OCCOC)c1ccc(C#CCC(C(=O)OC)C(=O)OC)cc12	0.371	0.0558 (inactive)	0.199	0.0278	0.637	1.37	1.05	1.31	0.665	1.09
C=CC[C@@]1(C(=O)N2CCCCC2)N=C(c2ccc(OCCCO)cc2)O[C@@H]1c1ccccc1CN=[N+]=[N-]	0.866	-0.166 (inactive)	0.244	-0.0505	0.671	3.13	1.06	1.29	-0.602	1.04
COC(=O)[C@@]1(Cc2ccc(OC)cc2)[C@H]2c3cc(C(=O)N4CCCC4)n(CCc4ccc(O)c(O)c4)c3C[C@H]2CN1C(=O)c1ccccc1	0.881	-0.2 (inactive)	0.144	0.336	0.79	3.42	0.932	-0.0777	-0.237	0.0245
CCCCN1CC=CC23O[C@@H]4/C=C\CCCOC(=O)C4[C@H]2C(=O)N(CCCCCO)[C@@H]3C1=O (stereo not given in full)	-1.09	0.414 (inactive)	-0.326	-0.192	0.754	-0.494	0.85	-1.12	-0.722	-1.22
C[N+](C)(C)CCCCCCNC(=O)[C@H]1C[C@H]2C(=O)N[C@@H](Cc3ccccc3)C(=O)N2[C@H]1c1cccc(OCCO)c1	-0.174	0.35 (inactive)	-0.1	-0.107	0.638	2.1	0.319	0.699	1.01	0.996
O=C1C[C@@](C(=O)NCc2ccccc2)(c2ccc([N+](=O)[O-])cc2)[C@@H](c2ccc(CO)cc2)N1CC12CC3CC(CC(C3)C1)C2	-0.0057	-0.36 (inactive)	-0.128	-0.14	0.479	1.37	2.12	1.31	0.119	0.89
O=C1C2C=CC(C(O)C=Cc3ccc([N+](=O)[O-])cc3)N(n3cnnc3)C2C(=O)N1Cc1ccccc1 (stereo not given)	0.235	0.263 (inactive)	0.177	0.02	0.66	1.38	1.04	1.19	0.682	0.876
O=C(CS)NCCCCCNC(=O)[C@H]1C[C@H]2C(=O)NCC(=O)N2[C@H]1c1cccc(OCCO)c1	-0.221	-0.269 (inactive)	-0.249	-0.164	0.728	0.0504	-0.442	-0.956	0.577	0.687
COCCCNC(=O)[C@@]1(Sc2ccc(C)cc2)CC(=O)N(Cc2ccccc2Cl)[C@@H]1c1ccc(CO)cc1	0.71	-0.301 (inactive)	0.132	-0.14	0.718	1.35	0.203	1.1	0.649	0.629
COCCOC(=O)N1C(=O)[C@@]2(c3cc(C#CCCO)ccc31)[C@H](c1ccc(OCCO)cc1)N1[C@H](c3ccccc3)[C@H](c3ccccc3)OC(=O)[C@H]1[C@@H]2C(N)=O	0.482	0.606 (inactive)	-0.0117	-0.0567	0.588	1.93	-0.591	1.29	0.437	1.17
CCCC1(C(=O)OC)C=C2C(=C(c3ccccc3)C(=O)C2C)CN1 (stereo not given)	-0.0235	0.589 (inactive)	0.0365	0.015	0.756	1.51	0.959	0.0707	0.108	-1.13
CC=CC(O)C1C=CC2C(=O)N(C)C(=O)C2N1N(c1ccccc1)c1ccccc1 (stereo not given)	0.803	-0.222 (inactive)	0.0864	0.0843	0.837	-0.213	0.198	-0.113	0.686	0.555
CCOC(=O)C[C@H]1[C@H](OC(=O)c2ccc(-c3ccccc3)cc2)[C@@H](NC(=O)c2ccccc2)c2cc(OCCCO)ccc2N1C(=O)c1ccc2ccccc2n1	0.828	0.21 (inactive)	0.0069	-0.0811	0.287	0.96	0.547	1.18	-0.8	0.627
COc1ccc(-c2cc3c(c(Cc4ccccc4)n2)[Si](C(C)C)(C(C)C)OC3)cn1	-0.832	0.168 (inactive)	0.0596	-0.155	-0.272	-0.0385	-0.124	-0.0817	0.21	-0.739
C=CCOC(=O)[C@H]1[C@@H]2C(=O)O[C@@H](c3ccccc3)[C@@H](c3ccccc3)N2[C@@H](c2ccc(OCCOC(=O)[C@@H]3C[C@@H]4C(=O)N5CCC[C@H]5C(=O)N4[C@@H]3c3cccc(OCCO)c3)cc2)[C@]12C(=O)Nc1ccc(I)cc12	-0.656	0.686 (inactive)	1.12	0.117	0.269	1.15	0.322	1.29	1.18	1.14
C=C[C@H](C)[C@@H](OC(=O)Nc1ccc(SC)cc1)c1ccc(O)c2ccccc12	0.0219	-0.552 (inactive)	0.0636	-0.0928	0.609	1.84	0.188	1.32	1.13	1.02
CCOC(=O)C1=CC[C@H]2C(=O)N(c3ccccc3)C(=O)[C@@H]12	0.916	1.58 (inactive)	0.0893	-0.046	0.848	2.7	0.786	1.31	0.613	1.05
CS(=O)(=O)CCOC(=O)C1=CC(CCCO)=CC(C2CC2)N(Cc2cc3c(cc2Br)OCO3)C=C1C(=O)OCCS(C)(=O)=O (stereo not given)	0.741	-0.289 (inactive)	-0.0573	-0.0322	0.774	0.88	0.495	0.531	0.45	0.544
COCCCNC(=O)[C@@]1(Cc2ccccc2)N=C(c2ccc(OCCCO)cc2)O[C@H]1c1ccccc1CN=[N+]=[N-]	0.884	0.294 (inactive)	0.217	0.253	0.752	2.78	0.982	1.32	-1.1	1.12

From PubChem BioAssay
